PubChem BioAssay AID1159580 (chemical genetic matrix, 2015)
Screen size: about 5,500 compounds; about 2,000 (36%) were called active. Roughly 18% stayed inconclusive and do not appear here. Cut-off read from the data, not from the text of the source: active = normalized growth mostly below about 0.91 (no sharp cut-off); inconclusive = no clear call, values can overlap the other calls; inactive = mostly above about 0.92. This is one part of the list.

Assay: chemical genetic growth profiling, strain panel (AID 1159580);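 note: tested at 20 µM; growth read once vehicle control cultures reached saturation at 30 °C; 1 = growth at the plate median or of vehicle wells; lower values mean less growth of the strain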
Details: growth OD

Measured: normalized growth

CC1=C2C(O)C(=O)OC3CC4C(C)(C)C(=O)C=C[C@]4(C)C(CC1)[C@]23C (some centres not stated)
inactive: S. cerevisiae deletion strains, locus YJR043C, strain POL32, stronger effect = lower value 1.01 | S. cerevisiae deletion strains, locus YJR066W, strain TOR1, stronger effect = lower value 0.967 | S. cerevisiae deletion strains, locus YJR075W, strain HOC1, stronger effect = lower value 1.03 | S. cerevisiae deletion strains, locus YKL009W, strain mrt4, stronger effect = lower value 1.03 | S. cerevisiae deletion strains, locus YKL068W, stronger effect = lower value 1.01 | S. cerevisiae deletion strains, locus YKL085W, strain MDH1 (second series), stronger effect = lower value 1 | S. cerevisiae deletion strains, locus YKL085W, strain MDH1, stronger effect = lower value 1 | S. cerevisiae deletion strains, locus YKL160W, strain elf1, stronger effect = lower value 1 | S. cerevisiae deletion strains, locus YKR001C, strain vps1, stronger effect = lower value 0.996 | S. cerevisiae deletion strains, locus YKR026C, strain gcn3, stronger effect = lower value 1.01 | S. cerevisiae deletion strains, locus YKR091W, strain srl3, stronger effect = lower value 1.01 | S. cerevisiae deletion strains, locus YLL001W, strain dnm1, stronger effect = lower value 0.992 | S. cerevisiae deletion strains, locus YLL026W, stronger effect = lower value 1.01 | S. cerevisiae deletion strains, locus YLL041C, strain sdh2, stronger effect = lower value 1.02 | S. cerevisiae deletion strains, locus YLR027C, strain aat2, stronger effect = lower value 1 | S. cerevisiae deletion strains, locus YLR039C, strain RIC1, stronger effect = lower value 1.15 | S. cerevisiae deletion strains, locus YLR058C, strain SHM2, stronger effect = lower value 1.03 | S. cerevisiae deletion strains, locus YLR102C, strain apc9, stronger effect = lower value 1.02 | S. cerevisiae deletion strains, locus YLR113W, strain HOG1, stronger effect = lower value 0.984 | S. cerevisiae deletion strains, locus YLR221C, strain rsa3, stronger effect = lower value 1.03 | S. cerevisiae deletion strains, locus YLR258W, strain gsy2, stronger effect = lower value 1.01 | S. cerevisiae deletion strains, locus YLR262C, strain YPT6 (second series), stronger effect = lower value 1.06 | S. cerevisiae deletion strains, locus YLR268W, strain sec22, stronger effect = lower value 1.02 | S. cerevisiae deletion strains, locus YLR320W, strain mms22, stronger effect = lower value 1.01 | S. cerevisiae deletion strains, locus YLR342W, strain FKS1 (second series), stronger effect = lower value 1.03 | S. cerevisiae deletion strains, locus YLR342W, strain FKS1, stronger effect = lower value 1.01 | S. cerevisiae deletion strains, locus YLR357W, strain rsc2, stronger effect = lower value 1.02 | S. cerevisiae deletion strains, locus YLR370C, strain arc18, stronger effect = lower value 1 | S. cerevisiae deletion strains, locus YLR371W, strain rom2, stronger effect = lower value 0.985 | S. cerevisiae deletion strains, locus YLR384C, strain iki3, stronger effect = lower value 1.02 | S. cerevisiae deletion strains, locus YLR418C, strain cdc73, stronger effect = lower value 1.07 | S. cerevisiae deletion strains, locus YML016C, strain PPZ1, stronger effect = lower value 1.02 | S. cerevisiae deletion strains, locus YML032C, strain rad52, stronger effect = lower value 1 | S. cerevisiae deletion strains, locus YML120C, strain ndi1, stronger effect = lower value 1 | S. cerevisiae deletion strains, locus YML124C, strain tub3, stronger effect = lower value 1.01 | S. cerevisiae deletion strains, locus YMR058W, strain fet3, stronger effect = lower value 1.01 | S. cerevisiae deletion strains, locus YMR078C, strain ctf18, stronger effect = lower value 1.02 | S. cerevisiae deletion strains, locus YMR125W, strain sto1, stronger effect = lower value 1.01 | S. cerevisiae deletion strains, locus YMR129W, stronger effect = lower value 1.01 | S. cerevisiae deletion strains, locus YMR205C, strain PFK2, stronger effect = lower value 1 | S. cerevisiae deletion strains, locus YMR223W, strain ubp8, stronger effect = lower value 1.01 | S. cerevisiae deletion strains, locus YMR231W, strain pep5, stronger effect = lower value 1.01 | S. cerevisiae deletion strains, locus YMR307W, strain GAS1, stronger effect = lower value 1.03 | S. cerevisiae deletion strains, locus YNL067W, strain RPL9B, stronger effect = lower value 1.05 | S. cerevisiae deletion strains, locus YNL071W, strain lat1, stronger effect = lower value 0.999 | S. cerevisiae deletion strains, locus YNL128W, strain TEP1, stronger effect = lower value 1.02 | S. cerevisiae deletion strains, locus YNL183C, strain NPR1, stronger effect = lower value 0.978 | S. cerevisiae deletion strains, locus YNL209W, strain ssb2, stronger effect = lower value 1.01 | S. cerevisiae deletion strains, locus YNL233W, strain BNI4, stronger effect = lower value 1.06 | S. cerevisiae deletion strains, locus YNL248C, strain rpa49, stronger effect = lower value 1.01 | S. cerevisiae deletion strains, locus YNL250W, strain rad50, stronger effect = lower value 1.03 | S. cerevisiae deletion strains, locus YNL271C, strain bni1, stronger effect = lower value 1.02 | S. cerevisiae deletion strains, locus YNL298W, strain CLA4, stronger effect = lower value 1 | S. cerevisiae deletion strains, locus YNL307C, strain MCK1, stronger effect = lower value 1.03 | S. cerevisiae deletion strains, locus YNL322C, strain KRE1 (second series), stronger effect = lower value 1.04 | S. cerevisiae deletion strains, locus YNR049C, strain mso1, stronger effect = lower value 1.01 | S. cerevisiae deletion strains, locus YNR052C, strain pop2, stronger effect = lower value 1.04 | S. cerevisiae deletion strains, locus YOL012C, strain htz1 0.949 | S. cerevisiae deletion strains, locus YOL147C, strain pex11, stronger effect = lower value 1.01 | S. cerevisiae deletion strains, locus YOR001W, strain rrp6, stronger effect = lower value 1.01 | S. cerevisiae deletion strains, locus YOR061W, strain CKA2, stronger effect = lower value 1.01 | S. cerevisiae deletion strains, locus YOR069W, strain VPS5, stronger effect = lower value 1.01 | S. cerevisiae deletion strains, locus YOR070C, strain gyp1, stronger effect = lower value 1.02 | S. cerevisiae deletion strains, locus YOR080W, strain dia2, stronger effect = lower value 1.02 | S. cerevisiae deletion strains, locus YOR083W, strain WHI5, stronger effect = lower value 1.01 | S. cerevisiae deletion strains, locus YOR106W, strain vam3, stronger effect = lower value 0.983 | S. cerevisiae deletion strains, locus YOR136W, strain idh2, stronger effect = lower value 1.03 | S. cerevisiae deletion strains, locus YOR144C, strain elg1, stronger effect = lower value 1.01 | S. cerevisiae deletion strains, locus YOR184W, strain ser1, stronger effect = lower value 1.01 | S. cerevisiae deletion strains, locus YOR231W, strain MKK1, stronger effect = lower value 1.03 | S. cerevisiae deletion strains, locus YOR265W, strain rbl2, stronger effect = lower value 1 | S. cerevisiae deletion strains, locus YOR270C, strain vph1, stronger effect = lower value 1.05 | S. cerevisiae deletion strains, locus YOR290C, strain snf2, stronger effect = lower value 1.01 | S. cerevisiae deletion strains, locus YOR316C, strain cot1, stronger effect = lower value 1.01 | S. cerevisiae deletion strains, locus YPL051W, strain arl3, stronger effect = lower value 1.02 | S. cerevisiae deletion strains, locus YPL055C, strain LGE1, stronger effect = lower value 1.03 | S. cerevisiae deletion strains, locus YPL078C, strain atp4, stronger effect = lower value 0.998 | S. cerevisiae deletion strains, locus YPL106C, strain sse1, stronger effect = lower value 1.03 | S. cerevisiae deletion strains, locus YPL240C, strain hsp82, stronger effect = lower value 1.01 | S. cerevisiae deletion strains, locus YPL241C, strain CIN2, stronger effect = lower value 1.01 | S. cerevisiae deletion strains, locus YPL256C, strain CLN2, stronger effect = lower value 1.01 | S. cerevisiae deletion strains, locus YPR119W, strain clb2, stronger effect = lower value 1.01 | S. cerevisiae deletion strains, locus YPR141C, strain kar3, stronger effect = lower value 1.03 | S. cerevisiae deletion strains, locus YPR163C, strain tif3, stronger effect = lower value 1.02 | S. cerevisiae deletion strains, locus YPR167C, strain met16, stronger effect = lower value 1.03 | S. cerevisiae deletion strains, strain wtn01, stronger effect = lower value 0.994 | S. cerevisiae strains, strain wild type, stronger effect = lower value 1.01
